# Assay results from the supplement of paper PMC3334620.
# The full ranking holds about 33,000 sequences; the median of “E-score (-0.5 to 0.5)” is about -0.016, and the highest 2% start at about 0.32. Only a selection was taken, and the highest values are over-represented in it overall.
# Biological target: T1, Stp1 (UniProt B3LFK1)
# T1 sequence: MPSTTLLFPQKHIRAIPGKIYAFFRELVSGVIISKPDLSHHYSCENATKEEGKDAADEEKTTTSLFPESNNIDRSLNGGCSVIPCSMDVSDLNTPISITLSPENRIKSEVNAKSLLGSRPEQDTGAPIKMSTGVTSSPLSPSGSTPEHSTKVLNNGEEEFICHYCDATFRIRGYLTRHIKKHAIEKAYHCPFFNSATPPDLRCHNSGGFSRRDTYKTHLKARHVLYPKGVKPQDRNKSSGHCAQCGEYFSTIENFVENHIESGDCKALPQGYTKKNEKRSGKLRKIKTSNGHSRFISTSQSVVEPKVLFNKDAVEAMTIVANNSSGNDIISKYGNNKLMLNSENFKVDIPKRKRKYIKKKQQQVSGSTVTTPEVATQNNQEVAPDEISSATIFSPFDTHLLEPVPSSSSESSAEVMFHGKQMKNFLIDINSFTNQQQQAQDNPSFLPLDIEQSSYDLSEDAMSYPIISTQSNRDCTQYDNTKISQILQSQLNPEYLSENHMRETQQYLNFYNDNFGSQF
# Experiment: PBM E-score (8-mer binding enrichment) (E-score (-0.5 to 0.5)); higher = stronger / more preferred TF binding
# Details: protein concentration: 200 nM; construct: GST-full length
# In short: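 Full-length yeast transcription factors or their DNA-binding domains, GST-tagged and expressed with PURExpress, were applied at about 100-200 nM to universal all-10-mer Agilent arrays. These arrays had been made double-stranded by primer extension on fresh or once-stripped slides. Detection used fluorescent anti-GST, normalisation used masliner, and E-scores for ungapped eight-base words pooled with reverse complements came from the Universal PBM Analysis Suite.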
row,Sequence,PBM E-score
1,ACGGCTCT,0.454
2,ACCGCGTA,0.051
3,AGGGTCGC,0.0437
4,CCAGGCGG,-0.0554
5,GCCTCTAA,0.0553
6,AGAATAAC,-0.00738
7,AAACGGCC,0.368
8,AGATGCCC,0.06
9,ACCGTTGA,-0.134
10,CACCGTAC,0.121
11,CGCGGTGA,0.0941
12,TACTGTAA,0.021
13,GAAGCCGC,0.393
14,CTGCCGAA,0.127
15,GAGCGGCA,0.44
16,TCGCCTCA,0.281
17,GAAACCTA,-0.22
18,ACCATCCG,-0.144
19,AGATCCTC,-0.251
20,AGGCAAAC,0.118
21,CCACCTGC,-0.021
22,CCGGCGTC,0.0446
23,CATGCGGA,0.156
24,AGAACGGC,0.387

row,Sequence,PBM E-score
1,CCTAATCA,-0.0333
2,CATTCGAC,-0.0891
3,GGGCGCGA,0.28
4,CCGCGTGA,0.313
5,CGGGCACA,-0.106
6,ACAGCGCC,0.249
7,AGGCAATA,0.227
8,CGGCGGTA,0.335
9,AGCGCGAA,0.0676
10,GGCGCCTA,0.362
11,GATCTTCA,-0.025
12,CTAGCGCC,0.16
13,ACCGCACC,0.0883
14,AAAAGGCG,0.34
15,GTGCCTGA,-0.105
16,TCCGCAGA,-0.0849
17,ATGCGGTA,0.0546
18,GAGACGGA,0.065
19,ACTGGCAG,0.0412
20,CGCCGGCG,0.312
21,CTGCGCTA,-0.221
22,CATTGCGG,0.158
23,ACTTTTGG,-0.0182
24,GGCAAAAA,0.388

row,Sequence,PBM E-score
1,CTTTTTGC,0.0819
2,CTGCGGCA,0.422
3,CCTCCTGC,-0.205
4,GGGCATGA,-0.0369
5,GGCACGAC,0.208
6,TCCGTCCA,-0.122
7,TGGGGCAA,-0.00868
8,ACGCCGTG,0.485
9,ACCTTTCG,-0.121
10,GGCGCCAC,0.384
11,ACTGCGGA,0.0949
12,TAACCCCA,-0.336
13,ATCTGCAA,-0.145
14,ATTGATTG,0.178
15,CAGGGCGA,0.0902
16,AATAAGGC,0.231
17,ACCACGGA,-0.0752
18,AAATGTCC,-0.229
19,ACCGCCCT,-0.14
20,CTGGGAAC,0.0375
21,CCCGCATA,0.21
22,AATCGCCT,0.302
23,AGCGGCTA,0.165
24,AACGCCAC,0.245

row,Sequence,PBM E-score
1,GGCGCGAA,0.37
2,AGCACGGC,0.451
3,ACTGGAAG,-0.2
4,GGCGCAAA,0.406
5,CAAATGCC,0.227
6,AATTTGCA,-0.0371
7,AGGGCGAG,-0.12
8,ATACACTG,0.0725
9,GCGTGAGC,0.193
10,CCCCGTAG,-0.0863
11,AGACGGCA,0.449
12,AAAGCCGC,0.369
13,CCCGCCGG,-0.213
14,CAAACGGC,0.459
15,ACGGGGGC,-0.325
16,ACGGCACG,0.484
17,ACCGCTTA,-0.238
18,AAGGATGC,-0.187
19,ACGAGGCA,0.37
20,CATCGCCC,-0.0878
21,ATCACTAA,0.0331
22,ATTTCGCG,0.177
23,GAGCCGAA,0.232
24,AGGCCGCG,0.244

row,Sequence,PBM E-score
1,CTGTGATC,-0.0819
2,GTCAAATA,0.0762
3,GCGACTGA,-0.227
4,AAGTCCCG,-0.145
5,AACGATTG,0.0458
6,AATAACTG,0.0806
7,GACGGCCA,-0.0395
8,CAGAGCCA,-0.148
9,AGGAGGAT,-0.107
10,CTCAATTC,0.0345
11,CCCGCGGC,0.411
12,CCGGTAGG,0.0318
13,AGGGCGGC,0.14
14,AAGCTCAT,-0.206
15,ATAGCGCG,0.136
16,GAGATATC,0.0576
17,CCGTATGC,0.331
18,AGACACAA,0.154
19,AGGTAAGC,-0.118
20,AATGCCGA,0.303
21,AGCCTCGG,-0.0283
22,AATCGCCG,0.431
23,ACTCCAGG,-0.175
24,CTCTGGCA,-0.203

row,Sequence,PBM E-score
1,ATCGCCGG,0.192
2,AAAAAGCC,0.34
3,GCTTCGCC,-0.0679
4,CCAAGACA,-0.137
5,AAGTCCGT,-0.0471
6,GCGGCGCC,0.484
7,CACTCTCG,-0.0668
8,GCGGCCAA,0.161
9,CGGCAGCC,0.216
10,AAGTCTGG,-0.218
11,AAACGCCA,0.345
12,CCCGCTTA,0.0273
13,AAACGGTC,0.0651
14,CAGTCGGG,-0.14
15,GAAGCATA,-0.00057
16,GCCTAGCC,0.0204
17,GCCCTATA,0.206
18,AGCGCCGC,0.481
19,TCGCGACA,-0.0531
20,AGGCAATC,0.114
21,ACCGCGCA,0.0261
22,CGGCTTGA,0.0356
